Data on 13 compounds can be found in PubChem BioAssay (NCATS).

Values joined by “and” are separate entries in the source; they are usually repeats but may differ in a detail not shown here. Equal entries are not always repeated. Values without a mark were called inactive. Records with an inconclusive call do not appear. Active and inactive are the calls of the source. Unless noted, calls follow the shape of the dose curve; as a rule, active = well fitted curve in the direction sought with a large enough effect; inconclusive = small, poorly fitted or top-dose-only effect, or another doubt; inactive = no such curve, though single readings can be large; an effect the other way counts as inactive or inconclusive.

A short description of test [1]: Cellular Toxicity (caspase-3) Renal Proximal Tubule (AID 667).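 Also: cells exposed to compound for 16 hours at 37 °C before detection; 0% = DMSO basal and 100% = 10 µM staurosporine.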 As to conditions: Potency: caspase-3 activation. The method, boiled down:
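AC50 derived by standard Hill fit of concentration-response data, normalized between DMSO basal and 10 uM staurosporine as 100% stimulation. Cells: primary rat kidney proximal tubule, 16 h treatment at 37 °C.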

Test [2] has as its target Guanine nucleotide-binding protein G(i) subunit alpha-1 (Homo sapiens) (UniProt P63096). Kind of test: qHTS Assay for Inhibitors of RGS12 GoLoco Motif Activity (Green Fluorophore) (AID 879).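 Also: 0% = labeled peptide with Gαi1 and full inhibition = labeled peptide alone without protein; negative values mean loss of peptide binding seen as reduced polarization.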 The method, boiled down:
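Fluorescence polarization assay: 50 nM Gαi1 with 10 nM FITC-labeled RGS12 GoLoco peptide in 10 mM Tris pH 7.5, 150 mM NaCl, 0.1 mM GDP, 0.05% NP40, 10 min at room temperature with compound.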
(In qHTS, concentration-response curves come from the screen itself.)

For test [3], the target named is Cytochrome P450 2D6 (Homo sapiens) (UniProt P10635). As to the kind of experiment: qHTS Assay for Inhibitors and Substrates of Cytochrome P450 2D6 (AID 891).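 Also: luciferin methyl ether substrate demethylated by CYP2D6 with NADPH regeneration; % is scaled to controls: 0 for no effect and ±100 for the full control effect; nearly all actives have a fitted effect of over 60% in size.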 The method, boiled down:
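Human CYP2D6 (5 nM) with 30 uM Luciferin-ME EGE (at Km) in 100 mM KPO4, compound preincubated 10 min, then NADPH regeneration system for 60 min at room temperature. Luciferin read by luminescence; normalized to 1.43 uM quinidine.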

For test [4], the target named is Cytochrome P450 2C19 (Homo sapiens) (UniProt P33261). Kind of test: qHTS Assay for Inhibitors and Substrates of Cytochrome P450 2C19 (AID 899). Also: nearly all actives have a fitted effect of over 60% in size. Also: potency is read from the fitted curve at half-maximal effect. The method, boiled down:
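Luminescent read-out of luciferin formed from Luciferin-H EGE (10uM, equal to KM). Enzyme 5nM in 50mM KPO4; compound added, 10 min at 37C, then NADPH regenerating system for 60 min at 37C. Full inhibition defined by 57uM ketoconazole.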

A short description of test [5]: Confirmation and Secondary Assay for Modulators of Hemoglobin Beta Chain Splicing at IVS2 654 locus (AID 910).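 Also: HeLa cells stably carrying EGFP split by mutant beta-globin IVS2-654 intron; % of control where 0% means no effect.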 Summed up:
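HeLa cells stably expressing EGFP interrupted by β-globin IVS2-654 intron, seeded overnight in Opti-MEM/2% FCS, then treated 2 days at 37 °C. Restored splicing read as total peak GFP intensity per well by laser scanning cytometry (488 nm excitation, 500–520 nm emission); 500 nM antisense PNA as control.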

Test [6] can be described thus: qHTS Assay for Identification of Small Molecule Agonists for Hypoxia Response Element Signaling Pathway (AID 914; active = well fitted activation curve with a large enough effect in the signal ratio, with a control signal flat, not every such curve was filed as active; the % refers to the signal ratio; also: % of control where 0% means no effect). As to conditions: ME-180 HRE-bla reporter, beta-lactamase ratio, CoCl2, 17 h; stronger effect = higher value. Summed up:
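In Opti-MEM containing 0.5% dialyzed FBS and 10 mM HEPES, ME-180 HRE-bla cells received a compound titration and EC50 CoCl2. They were incubated 17 hours, then CCF4-loaded 2.5 hours at room temperature before ratio reading.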

A short description of test [7]: qHTS Assay for Identification of Small Molecule Agonists for Thrombopoietin (TPO) Signaling Pathway (AID 917). Also: potency is read from the fitted curve at half-maximal effect. The method, boiled down:
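Luminescence from a Glycoprotein IIb promoter–driven luciferase reporter served as read-out in murine Ba/F3 cells carrying the human TPO receptor. Cells, deprived of IL-3 overnight, received compounds with 26 pM TPO and were incubated 24 hrs at 37 C.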

Test [8] in a line: Cell Viability - LYMP2-001 (AID 921).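 Also: series mostly up to about 92 µM; cells exposed to compound for 24 h at 37 °C; 0% = DMSO only and full inhibition = tetraoctylammonium bromide control wells; nearly all actives have a fitted effect of over 70% in size.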 Summed up:
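Steps: seed 2500 lymphoblastoid cells/well; 5 hr, 37 C; add compound; 24 hr, 37 C; CellTiter-Glo reagent, 30 min room temperature; read luminescence. Concentration-response modeled by Hill equation for AC50.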

Test [9] in a line: Confirmation and Secondary Assay for Modulators of Hemoglobin Beta Chain Splicing at IVS2 705 locus (AID 930).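 Also: HeLa cells stably expressing the EGFP-705 splicing reporter; GFP fluorescence per well restored by corrected splicing of the IVS2-705 intron in EGFP; series mostly up to about 46 µM; % of control where 0% means no effect.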 Summed up:
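Per-well GFP, captured at 1 x 8 µm resolution with 488 nm excitation, served as the read-out for HeLa EGFP-705 cells incubated 2 days with test compound versus DMSO.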

The target in test [10] is Pyruvate kinase (Leishmania mexicana) (UniProt Q27686). As to the kind of experiment: qHTS Validation Assay for Inhibitors of Leishmania Mexicana Pyruvate Kinase (AID 945). Also: potency is read from the fitted curve at half-maximal effect. Summed up: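 An endpoint luciferase assay: 0.2 nM LmPYK E451W turns over 0.5 mM PEP with 0.1 mM ADP for 1 h at room temperature, pH 7.2, before PKLight addition. Values are normalized to DMSO-only wells.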
Pyruvate kinase (Leishmania mexicana), sequence (Q27686 2-499 E452W): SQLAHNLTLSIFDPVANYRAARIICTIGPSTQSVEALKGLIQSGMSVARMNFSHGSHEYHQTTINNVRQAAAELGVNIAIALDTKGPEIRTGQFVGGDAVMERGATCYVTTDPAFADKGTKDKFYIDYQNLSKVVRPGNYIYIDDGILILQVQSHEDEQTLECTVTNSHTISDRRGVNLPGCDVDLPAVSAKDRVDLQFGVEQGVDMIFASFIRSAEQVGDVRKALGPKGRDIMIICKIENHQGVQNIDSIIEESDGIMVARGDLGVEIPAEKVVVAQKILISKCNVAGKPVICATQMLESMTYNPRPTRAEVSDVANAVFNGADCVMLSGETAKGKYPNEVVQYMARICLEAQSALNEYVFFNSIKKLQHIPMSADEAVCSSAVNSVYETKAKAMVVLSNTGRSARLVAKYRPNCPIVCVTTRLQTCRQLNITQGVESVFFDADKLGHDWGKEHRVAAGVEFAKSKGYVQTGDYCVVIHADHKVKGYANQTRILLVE

Test [11] in a line: MultiTox-Fluor Cytotoxicity Assay - LYMP1-001 - Dead Cells (AID 946). Summed up:
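Cytotoxicity as increased dead-cell protease fluorescence (bis-AAF-R110, 485/520 nm), read 60 min after MultiTox-Fluor reagent. Human lymphoblastoid line exposed 16 h; Hill-fitted AC50, with DMSO as 0% and 15 uM tetraoctylammonium bromide as 100%.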

Test [12] can be described thus: MultiTox-Fluor Cytotoxicity Assay - LYMP1-001 - Live Cells (AID 947).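 Also: 0% = DMSO only and full inhibition = tetraoctylammonium bromide control.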
For test [13], the target named is Cytochrome P450 2C9 (Homo sapiens) (UniProt P11712). Kind of test: qHTS Assay for Inhibitors and Substrates of Cytochrome P450 2C9 (AID 883). Also: nearly all actives have a fitted effect of over 60% in size. Also: potency is read from the fitted curve at half-maximal effect. Summed up: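 10nM CYP2C9 + 100uM Luciferin-H (=KM), 25mM KPO4; cpd 10 min 37C; NADPH regen, 60 min 37C; stop/detect with P450 Glo-Buffer 20 min; luminescence. Norm. to 57uM sulphaphenazole as full inhibition.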
Cytochrome P450 2C9 (Homo sapiens), sequence (P11712 whole entry, looked up): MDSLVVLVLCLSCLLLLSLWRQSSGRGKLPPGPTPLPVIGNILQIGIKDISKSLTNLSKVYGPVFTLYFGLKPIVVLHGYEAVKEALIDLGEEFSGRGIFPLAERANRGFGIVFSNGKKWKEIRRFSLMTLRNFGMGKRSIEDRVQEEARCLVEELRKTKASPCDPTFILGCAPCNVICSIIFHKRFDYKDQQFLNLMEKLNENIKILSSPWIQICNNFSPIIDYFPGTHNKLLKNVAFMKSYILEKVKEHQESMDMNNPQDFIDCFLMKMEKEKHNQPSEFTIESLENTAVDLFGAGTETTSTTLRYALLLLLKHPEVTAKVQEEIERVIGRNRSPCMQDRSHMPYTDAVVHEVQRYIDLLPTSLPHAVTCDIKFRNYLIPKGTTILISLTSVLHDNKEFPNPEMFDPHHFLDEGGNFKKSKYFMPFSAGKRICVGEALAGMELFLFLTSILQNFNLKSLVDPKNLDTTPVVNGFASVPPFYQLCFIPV
Test [14] deals with Cytochrome P450 3A4 (Homo sapiens) (UniProt P08684). As to the kind of experiment: qHTS Assay for Inhibitors and Substrates of Cytochrome P450 3A4 (AID 884). Also: nearly all actives have a fitted effect of over 50% in size. Also: potency is read from the fitted curve at half-maximal effect. The method, boiled down:
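20 nM human CYP3A4 with 25 uM Luciferin-PPXE (at KM) in 200 mM KPO4, preincubated 10 min with compound; NADPH regeneration started a 60 min RT reaction. Luciferin detected by luminescence, normalized to 57 uM ketoconazole as full inhibition.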

The target is the same in test [15]. Kind of test: qHTS Assay for Activators of Cytochrome P450 3A4 (AID 885). Also: nearly all actives have a fitted effect of over 65% in size. The method, boiled down: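 Signal was normalized against complete inhibition by 57 uM ketoconazole. The reaction used 20nM CYP3A4 with 25uM Luciferin-PPXE, 10-min compound preincubation and a 60-min NADPH-supported step at RT.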
Test [16] is described as follows: qHTS Assay for Identification of Small Molecule Antagonists for NFkB Signaling Pathway (AID 895; active = well fitted inhibition curve with a large enough effect in the signal ratio, with a control signal flat, not every such curve was filed as active; the % refers to the signal ratio; also: % is scaled to controls: 0 for no effect and ±100 for the full control effect). Summed up: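 ME-180 NFkB-bla cells (beta-lactamase under NFkB response element), plated overnight, treated with compound then 10 pM TNF alpha (about EC50) for 5 hrs at 37 C. LiveBLAzer FRET read at 460/530 nm emission, 405 nm excitation.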
In test [17] the target is Muscarinic acetylcholine receptor M1 (Rattus norvegicus) (UniProt P08482). As to the kind of experiment: qHTS Assay for Antagonists of Acetylcholine Muscarinic M1 Receptor: Measurement of IP-One Response (AID 944). Also: nearly all actives have a fitted effect of over 75% in size. Summed up: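 M1-CHO (rat), 2000 cells/well, overnight recovery; cpd 10 min; carbachol EC80 (200 nM), 30 min, HEPES buffer + 50 mM LiCl pH 7.4; IP-One HTRF, Ex 337, Em 620/665 nm.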
Muscarinic acetylcholine receptor M1 (Rattus norvegicus), sequence (P08482 whole entry, looked up): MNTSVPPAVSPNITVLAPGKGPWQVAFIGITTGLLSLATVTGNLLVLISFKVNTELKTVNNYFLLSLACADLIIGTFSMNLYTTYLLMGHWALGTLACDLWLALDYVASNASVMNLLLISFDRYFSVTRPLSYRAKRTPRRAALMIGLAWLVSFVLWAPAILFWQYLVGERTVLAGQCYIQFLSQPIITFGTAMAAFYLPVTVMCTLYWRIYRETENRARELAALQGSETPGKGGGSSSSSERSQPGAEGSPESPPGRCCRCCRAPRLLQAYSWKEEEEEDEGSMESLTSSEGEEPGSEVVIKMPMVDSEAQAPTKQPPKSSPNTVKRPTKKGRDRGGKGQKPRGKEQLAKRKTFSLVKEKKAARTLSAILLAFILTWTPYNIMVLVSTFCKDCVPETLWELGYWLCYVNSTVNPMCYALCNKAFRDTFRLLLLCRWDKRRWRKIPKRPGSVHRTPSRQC

The target is the same in test [18]. As to the kind of experiment: qHTS Assay for Antagonists of Acetylcholine Muscarinic M1 Receptor: Kinetic Measurement of Intracellular Calcium Response (AID 943).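 Also: Fluo-4 calcium signal as peak divided by basal fluorescence over 4 min; series mostly up to about 35 µM; nearly all actives have a fitted effect of over 75% in size.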 The method, boiled down:
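Rat M1-CHO cells, 2000/well, overnight → Fluo-4 no-wash dye with probenecid, 1 h 37C → compound 10 min, room temp → basal read 6 s → carbachol EC80 (100 nM) → 4 min kinetic read; peak/basal.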

The nature of test [19]: qHTS Assay for Identification of Small Molecule Antagonists for Thrombopoietin (TPO) Signaling Pathway (AID 918). Also: potency is read from the fitted curve at half-maximal effect; nearly all actives have a fitted effect of over 60% in size. To be noted: TPO-dependent cell signaling reporter, antagonist mode. Summed up:
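Ba/F3 (murine, hTPO-R, GPIIb-luc reporter); overnight IL-3 withdrawal; cpd + TPO 26 pM final (EC50); 24 h 37 C/5% CO2; Steadylite luminescence after 10 min RT.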

Cytochrome P450 2C19 (Homo sapiens), sequence (P33261 whole entry, looked up): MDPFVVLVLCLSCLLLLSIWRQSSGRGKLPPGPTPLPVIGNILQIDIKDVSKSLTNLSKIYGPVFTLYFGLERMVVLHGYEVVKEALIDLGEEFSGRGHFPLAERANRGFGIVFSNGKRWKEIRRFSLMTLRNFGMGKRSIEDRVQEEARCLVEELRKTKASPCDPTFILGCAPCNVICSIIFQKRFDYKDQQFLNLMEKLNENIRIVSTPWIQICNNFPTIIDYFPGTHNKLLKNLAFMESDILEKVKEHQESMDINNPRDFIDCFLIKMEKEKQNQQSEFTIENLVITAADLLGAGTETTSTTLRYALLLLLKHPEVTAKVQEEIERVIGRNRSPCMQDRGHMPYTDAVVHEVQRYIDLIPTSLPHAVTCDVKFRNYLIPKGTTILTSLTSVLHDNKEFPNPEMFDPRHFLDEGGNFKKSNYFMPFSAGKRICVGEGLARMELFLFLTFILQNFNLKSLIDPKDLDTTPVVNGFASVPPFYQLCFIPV
Guanine nucleotide-binding protein G(i) subunit alpha-1 (Homo sapiens), sequence (P63096 whole entry, looked up): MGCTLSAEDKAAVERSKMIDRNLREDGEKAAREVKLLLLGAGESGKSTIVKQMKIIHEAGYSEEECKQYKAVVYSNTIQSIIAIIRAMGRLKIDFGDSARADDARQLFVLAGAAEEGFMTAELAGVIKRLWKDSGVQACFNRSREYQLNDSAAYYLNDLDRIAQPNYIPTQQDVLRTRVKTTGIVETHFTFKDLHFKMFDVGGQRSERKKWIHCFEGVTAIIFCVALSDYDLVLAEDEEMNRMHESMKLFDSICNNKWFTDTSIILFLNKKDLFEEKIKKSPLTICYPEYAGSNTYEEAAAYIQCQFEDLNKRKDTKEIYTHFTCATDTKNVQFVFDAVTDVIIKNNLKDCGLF
Cytochrome P450 3A4 (Homo sapiens), sequence (P08684 whole entry, looked up): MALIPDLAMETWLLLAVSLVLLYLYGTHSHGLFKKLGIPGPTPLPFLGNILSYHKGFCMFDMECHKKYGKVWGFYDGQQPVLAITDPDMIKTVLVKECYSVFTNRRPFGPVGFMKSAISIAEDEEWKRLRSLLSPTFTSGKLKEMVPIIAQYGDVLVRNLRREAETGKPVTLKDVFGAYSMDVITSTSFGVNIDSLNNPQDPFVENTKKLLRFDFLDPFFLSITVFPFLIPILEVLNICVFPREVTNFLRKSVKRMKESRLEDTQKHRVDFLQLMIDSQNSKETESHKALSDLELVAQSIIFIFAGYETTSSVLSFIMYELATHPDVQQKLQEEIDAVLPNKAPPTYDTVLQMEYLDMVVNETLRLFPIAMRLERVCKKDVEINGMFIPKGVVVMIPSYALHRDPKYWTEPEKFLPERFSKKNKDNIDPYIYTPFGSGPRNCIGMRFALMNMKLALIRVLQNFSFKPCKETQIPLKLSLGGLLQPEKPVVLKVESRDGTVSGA
Cytochrome P450 2D6 (Homo sapiens), sequence (P10635 whole entry, looked up): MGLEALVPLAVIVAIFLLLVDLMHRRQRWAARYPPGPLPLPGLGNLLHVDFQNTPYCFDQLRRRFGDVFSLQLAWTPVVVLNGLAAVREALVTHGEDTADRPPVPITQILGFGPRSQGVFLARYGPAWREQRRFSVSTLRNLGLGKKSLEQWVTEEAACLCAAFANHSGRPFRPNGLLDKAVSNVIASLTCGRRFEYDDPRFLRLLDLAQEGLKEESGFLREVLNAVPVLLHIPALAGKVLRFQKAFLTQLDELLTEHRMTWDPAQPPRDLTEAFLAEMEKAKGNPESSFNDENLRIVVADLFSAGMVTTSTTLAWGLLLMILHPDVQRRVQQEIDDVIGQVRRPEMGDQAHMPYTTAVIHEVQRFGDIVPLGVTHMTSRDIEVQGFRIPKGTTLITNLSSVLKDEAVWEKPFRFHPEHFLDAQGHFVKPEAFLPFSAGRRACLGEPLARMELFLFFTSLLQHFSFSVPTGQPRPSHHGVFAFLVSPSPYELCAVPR

Take `CCCCC1C(=O)N(c2ccccc2)N(c2ccccc2)C1=O`: the Potency entry in test [1], in test [3], in test [4], in test [7], in test [8] and in [10] was “inactive” each time. The Potency entry in test [11] is “inactive”. Further, the compound was classed as inactive in [2], in [5], in test [9] and in test [12]. In test [6], the activation is -18.4% and -5.39%.
As to `CC(C)OC(=O)C(C)(C)Oc1ccc(C(=O)c2ccc(Cl)cc2)cc1`, the outcome in test [2], in [5] and in test [9] was inactive. Further, the Potency in test [13] is 5.01 µM (active). Besides, the Potency result in test [14], in [3] and in test [7] was “inactive” throughout.
Turning to `O=C1NCC2(CCN(CCc3ccccc3)CC2)O1`, the call in test [2], in test [5] and in test [9] was inactive. Also, the Potency entry in test [14], in [7] and in test [10] was “inactive” throughout.
Turning to `COc1cccc(-c2cc(=O)c3ccccc3o2)c1N`, the compound was called inactive in test [2], in test [15] and in test [17]. For the same compound, the Potency is 7.94 µM (active) in test [14], 6.31 µM (active) in test [4], 0.398 µM (active) in [7] and 12.6 µM (active) in [10]. The Potency result in test [16] was “inactive”.
In the case of `C[N+](C)(C)CCCCCC[N+](C)(C)C`, the result in test [2], in test [5], in test [9], in test [18] and in [17] was inactive. In addition, the Potency entry in test [13], in test [14], in test [7] and in test [10] was “inactive” in each case.
With `O=C1NC(=O)C(c2ccccc2)(c2ccccc2)N1`, the Potency result in [1], in test [14], in test [7], in test [8], in test [10] and in test [11] was “inactive” in each case. For the same compound, the result in test [2], in [5] and in [9] was inactive.
For the compound `c1cc(-c2sc(-c3ccncc3)c(-c3ccncc3)c2-c2ccncc2)ccn1`, the Potency is 2 µM (active) in test [13], 0.316 µM (active) in test [14] and 1.58 µM (active) in test [4]. Also, in [15], the activity change, positive = activation was -102% [at 11.4 µM]. Also, in test [6], the activation was -25.7%.
On to `C[N+](C)(C)CC(=O)O`, for which the compound was called inactive in test [2], in test [18] and in test [17]. Besides, the Potency entry in [7] and in [10] was “inactive” each time.
With `CC(C)NCC(O)COc1cccc2[nH]ccc12` (stereo not drawn), the compound was classed as inactive in test [2], in test [5] and in test [9]. For the same compound, the Potency entry in [7] and in test [10] was “inactive” in each case.
On to `CS(=O)c1ccc(-c2nc(-c3ccc(F)cc3)c(-c3ccncc3)[nH]2)cc1` (stereo not drawn), for which the Potency was 2 µM (active) in test [13] and 0.0398 µM (active) in test [4]. Besides, the compound was called inactive in test [15].
Regarding `c1ccc2c(Cc3c[nH]c4ccccc34)c[nH]c2c1`, the compound was classed as inactive in [15], in test [5] and in test [9].
On to `CC(C)(C)c1ccc(C(O)CCCN2CCC(C(O)(c3ccccc3)c3ccccc3)CC2)cc1` (stereo not drawn), for which the compound was called inactive in [2]. For the same compound, the activation in [6] was 3.01%. The Potency in [19] was 2.51 µM (active). Moreover, the Potency result in test [10] was “inactive”.
`C[C@]12CCC3c4ccc(O)cc4CCC3C1CCC2=O` (stereo partly drawn): the compound was classed as inactive in test [5] and in test [9].
